What is called inhibition is the drop in the measured response relative to a control, in per cent.

For 27 molecules, inhibition results are on record in PubChem BioAssay.

The nature of assay [1]: StAR promoter reporter inhibitors, counter-screen for LRH-1 inverse agonist project, cell-based, luminescence, high throughput (AID 651611; in the data active = inhibition above about 28%). As to conditions: StAR promoter luciferase reporter counterscreen, at 3.6 µM, hits give high values. Background: Counterscreens check selectivity or assay interference.
Assay [2] has as its target Nuclear receptor subfamily 5 group A member 2 (Homo sapiens) (UniProt O00482). Put plainly: NR5A2 activity suppression in reporter cells – cell-based, luminescence, confirmation (AID 651613; in the data active = inhibition above about 42%;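 also: HEK293T cells co-transfected with LRH-1 and StAR promoter luciferase reporter; 0% = vehicle wells and 100% = parental cells lacking receptor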). To be noted: cell-based LRH-1 luciferase reporter, inverse agonism; at 3.6 µM; hits give high values. For orientation: In a reporter assay the amount or activity of a reporter protein is the signal.

The target of assay [3] is Steroidogenic factor 1 (Homo sapiens) (UniProt Q13285). The assay is described as follows: inverse agonism at SF1 nuclear receptor – cell-based, luminescence, high throughput, counter-screen for LRH-1 inverse agonist project (AID 651614).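 Also: cells cotransfected with StAR promoter reporter and SF1 expression vector; 0% = vehicle on cells with receptor and 100% = vehicle on cells lacking receptor.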 As to conditions: cell-based SF1 luciferase reporter, at 3.6 µM, hits give high values.
The nature of assay [4]: compounds suppressing VP16-driven luciferase signal – cell-based, luminescence, high throughput, counter-screen for LRH-1 inverse agonist project (AID 651615; in the data active = inhibition above about 33%). As to conditions: Gal4-VP16 luciferase reporter cells, at 3.6 µM, hits give high values.

A number with no mark means an inactive call. Calls of active or inactive are those of the source. Rule as the data show it, unless noted: active = inhibition above about 44%; inactive = the rest.

Chain of Nuclear receptor subfamily 5 group A member 2 (Homo sapiens) (O00482 whole entry, looked up): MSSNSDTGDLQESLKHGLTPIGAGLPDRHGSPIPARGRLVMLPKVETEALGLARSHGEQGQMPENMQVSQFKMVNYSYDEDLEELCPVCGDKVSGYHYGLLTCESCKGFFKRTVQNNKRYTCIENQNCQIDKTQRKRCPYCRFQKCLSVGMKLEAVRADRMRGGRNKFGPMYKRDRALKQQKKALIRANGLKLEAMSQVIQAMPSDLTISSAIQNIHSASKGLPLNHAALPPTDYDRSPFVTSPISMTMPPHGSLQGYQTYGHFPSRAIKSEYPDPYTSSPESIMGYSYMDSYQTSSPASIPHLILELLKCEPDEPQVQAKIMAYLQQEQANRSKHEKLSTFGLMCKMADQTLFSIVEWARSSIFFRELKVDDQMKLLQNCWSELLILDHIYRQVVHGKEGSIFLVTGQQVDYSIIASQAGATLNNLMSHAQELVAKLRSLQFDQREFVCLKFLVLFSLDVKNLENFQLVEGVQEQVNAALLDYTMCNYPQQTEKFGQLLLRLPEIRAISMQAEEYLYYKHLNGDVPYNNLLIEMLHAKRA
Chain of Steroidogenic factor 1 (Homo sapiens) (Q13285 whole entry, looked up, the tested form may be a part): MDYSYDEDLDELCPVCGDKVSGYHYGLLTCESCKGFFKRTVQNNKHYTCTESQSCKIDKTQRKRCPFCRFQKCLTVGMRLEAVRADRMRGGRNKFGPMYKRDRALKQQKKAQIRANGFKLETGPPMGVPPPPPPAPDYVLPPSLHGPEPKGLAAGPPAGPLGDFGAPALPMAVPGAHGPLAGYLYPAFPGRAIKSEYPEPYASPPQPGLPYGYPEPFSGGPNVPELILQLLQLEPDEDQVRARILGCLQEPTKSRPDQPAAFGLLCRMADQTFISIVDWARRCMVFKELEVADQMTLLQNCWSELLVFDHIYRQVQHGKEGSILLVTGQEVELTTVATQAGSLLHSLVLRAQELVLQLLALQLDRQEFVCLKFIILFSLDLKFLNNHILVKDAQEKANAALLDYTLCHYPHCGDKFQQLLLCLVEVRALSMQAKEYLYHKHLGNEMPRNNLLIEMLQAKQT

Consider `COc1ccc(NS(=O)(=O)c2ccc(OCC(=O)N3CCOCC3)cc2)cc1Cl`, for which the inhibition in assay [1] is -8.5%; in assay [2] it was 35.7%; in assay [3] it was 34.3%; in assay [4], 6.15%.
Taken in the same sequence, the figures for `COc1cc(NC(=O)CN2C(=O)NC(c3ccccc3)(c3ccccc3)C2=O)c(C)cc1[N+](=O)[O-]` were 24.1%, 46% (active), 35.3% and 9.47%.
As to `COc1ccc(Nc2nc(NCCN3CCOCC3)nc(Nc3ccc(OC)cc3)n2)cc1`, the inhibition was -1.42% in assay [1], 42.9% (active) in assay [2], 38.6% in assay [3] and 0.52% in assay [4].
With `CCCc1cc(=O)oc2c(C)c(OCC(=O)NCCN3CCOCC3)ccc12`, the inhibition in assay [1] was 6.59%; in assay [2], 43.8% (active); in assay [3] it was 46.3% (active); in assay [4] it was -19.2%.
Consider `COc1ccc(NC(=O)CN2C(=O)NC3(CCCc4ccccc43)C2=O)c(OC)c1` (stereo not drawn), for which the inhibition was 12.3% in assay [1], 50.9% (active) in assay [2], 42% in assay [3] and -6.1% in assay [4].
For the molecule `Cc1cc(/C=N/NC(N)=S)c(C)n1-c1ccc(Cl)c(Cl)c1`, the inhibition in assay [1] is 7.41%; in assay [2], 44.5% (active); in assay [3] it was 39.2%; in assay [4] it was 22.5%.
In the case of `COc1ccc(C(=O)Nc2cnccn2)cc1[N+](=O)[O-]`, the inhibition was -2.94% in assay [1], 35.3% in assay [2], 26.4% in assay [3] and 4.88% in assay [4].
Taken in the same sequence, the figures for `Cc1cccc(NC(=O)CSC2=NN3CCCC(=O)N=C3S2)c1C` were -10.1%, 53.1% (active), 49% (active) and -5.97%.
For `c1ccc(-c2nc(NCC3CCCO3)c3oc4ccccc4c3n2)cc1` (stereo not drawn) the same measures were -0.47%, 38.2%, 39.8% and -17.1%.
Taken in the same sequence, the figures for `Cc1cc(NC(=O)CSc2nc3c(sc4ccccc43)c(=O)n2CCCN2CCOCC2)n[nH]1` were 48% (active), 70.3% (active), 44.2% (active) and -8.59%.
Turning to `CN(C)S(=O)(=O)c1cccc(CSCc2cccc(S(=O)(=O)N(C)C)c2)c1`, the inhibition was 7.72% in assay [1], 59% (active) in assay [2], 38.9% in assay [3] and 46.1% (active) in assay [4].
For `CCN(CC)S(=O)(=O)c1ccc(N2CCCC2)c(NC(=O)c2ccc([N+](=O)[O-])o2)c1` the same measures were 19.4%, 55.4% (active), 56.6% (active) and 10.5%.
As for `COc1ccc(CC(N)c2csc(Nc3ncccn3)n2)cc1` (stereo not drawn), the inhibition was 49.2% (active) in assay [1], 26.2% in assay [2], 33.1% in assay [3] and 15.5% in assay [4].
For `Cc1ccc(-c2cc(NC=O)c3ncc(-c4cnn(C)c4)n3c2)cc1` the same measures were 50.1% (active), 52% (active), 64.3% (active) and -13.8%.
For `CC1(C)Cc2c(sc3nc(SCC(=O)NCc4ccco4)n(-c4ccccc4)c(=O)c23)CS1` the same measures were 14%, 41.6% (active), 40.7% and 4.77%.
As for `O=C1C(=C(I)I)c2ccccc2-c2ccccc21`, the inhibition in assay [1] is 2.21%; in assay [2], 10.4%; in assay [3] it was -21.6%; in assay [4], -39.2%.
For `COc1cccc(/C=N/Nc2nc(Nc3ccccc3)nc(-n3nc(C)cc3C)n2)c1O` the same measures were 40.7% (active), -7.01%, 0.2% and -6.05%.
As to `O=C(COC(=O)c1ccccn1)Nc1cccnc1Cl`, the inhibition was 3.58% in assay [1], 40.5% in assay [2], 39.4% in assay [3] and -6.21% in assay [4].
Take `O=C(N/N=C/c1cc2c3c(c1O)CCCN3CCC2)c1ccccc1O`: the inhibition in assay [1] is 83.4% (active); in assay [2], 103% (active); in assay [3], 87.2% (active); in assay [4], 70.4% (active).
For `c1ccc2c(c1)C1=NCCN1c1ccccc1-2` the same measures were 20%, 104% (active), 50.2% (active) and 87.8% (active).
For `CCOc1ccc(Cc2nnc(SCC(=O)Nc3ccc(C(C)=O)cc3)[nH]c2=O)cc1` the same measures were 1.5%, 52% (active), 40.9% and -7.62%.
For `COC(=O)c1ccc(NC(=O)CN2CCN(c3ccc(Cl)cc3)CC2)cc1` the same measures were -0.66%, 52.3% (active), 45.8% (active) and 2.51%.
Take `COc1cc2c(cc1OC)CN(C(=O)CN1C(=O)NC3(CCC(C)CC3)C1=O)CC2` (stereo not drawn): the inhibition is 11.1% in assay [1], 46% (active) in assay [2], 46.4% (active) in assay [3] and 7.61% in assay [4].
For `COc1ccc(Br)cc1/C=C/C(=O)c1ccc(NC(C)=O)cc1` the same measures were 81.4% (active), 95% (active), 94.5% (active) and 85.4% (active).
On to `O=C(CSc1nc2cccc(F)c2c(=O)n1-c1ccccc1)Nc1ccc2c(c1)CCC2`, for which the inhibition in assay [1] was 19.2%; in assay [2] it was 57.3% (active); in assay [3], 57.5% (active); in assay [4], -5.06%.
For the molecule `COc1ccc(-c2sc(C(=O)c3ccc(Cl)cc3Cl)cc2CC(=O)O)cc1`, the inhibition in assay [1] was 17.8%; in assay [2] it was 42.2% (active); in assay [3], 38%; in assay [4] it was -5.16%.
Taken in the same sequence, the figures for `Cc1ccc(C)c(NC(=O)CSc2nnc(-c3ccccc3)n2N)c1` were -26.9%, 53% (active), 44.7% (active) and -20.5%.
